Test results as given in PubChem BioAssay (NCI).
“And” between values parts separate entries of the source, which are not always exact repeats. Equal values may be shown once. Compounds without any hit were thinned out: in the full panel of roughly 83,000, 20% have a hit.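 Results are percent growth after 48 hours of single-concentration exposure. 100 means growth as in untreated cells, lower positive values show inhibition; negative values down to -100 show cell death.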 Values without a mark were called inactive. The source made the active and inactive calls. Rule for the calls: active = growth percent below 10; inactive = the rest.

Experiments:
Test in all cases: NCI-60 one-dose screen, 48 h (100 = growth as untreated, 0 = no growth, -100 = all killed)
Conditions in all cases: 10 µM unless noted
NCI-H23 lung = test system: NCI-H23 lung
NCI-H226 lung = test system: NCI-H226 lung
NCI-H322M lung = test system: NCI-H322M lung
HOP-62 NSCLC = test system: HOP-62 NSCLC
NCI-H460 lung = test system: NCI-H460 lung
HOP-92 NSCLC = test system: HOP-92 NSCLC
NCI-H522 lung = test system: NCI-H522 lung
A549/ATCC NSCLC = test system: A549/ATCC NSCLC
786-0 renal = test system: 786-0 renal
COLO 205 colon = test system: COLO 205 colon
DU-145 prostate = test system: DU-145 prostate
K-562 leukemia = test system: K-562 leukemia
MALME-3M melanoma = test system: MALME-3M melanoma
MDA-MB-231 breast = test system: MDA-MB-231 breast
RXF 393 renal = test system: RXF 393 renal
SF-268 CNS = test system: SF-268 CNS
SF-295 CNS = test system: SF-295 CNS
SF-539 CNS = test system: SF-539 CNS
UACC-257 melanoma = test system: UACC-257 melanoma
M14 melanoma = test system: M14 melanoma

Row | SMILES | growth (NCI-H23 lung) | growth (NCI-H226 lung) | growth (NCI-H322M lung) [%] | growth (HOP-62 NSCLC) | growth (NCI-H460 lung) | growth (HOP-92 NSCLC) | growth (NCI-H522 lung) | growth (A549/ATCC NSCLC) | growth (786-0 renal) [%] | growth (COLO 205 colon) | growth (DU-145 prostate) | growth (K-562 leukemia) | growth (MALME-3M melanoma) | growth (MDA-MB-231 breast) | growth (RXF 393 renal) | growth (SF-268 CNS) | growth (SF-295 CNS) | growth (SF-539 CNS) | growth (UACC-257 melanoma) | growth (M14 melanoma)
1 | COCCOc1cc2ncnc(N3CCN(S(=O)(=O)c4ccccc4Cl)CC3)c2cc1OCCOC | 85.8% | 95.5% | 98.3 | 90.4% | 103% | 75.6% | 65.8% | 86.7% | 89.2 | 96.8% | 91.2% | 41.3% | 67.9% | 74.8% | 83.9% | 86.2% | 82.7% | 88.8% | 83.5% | 71.9%
2 | CC(C)(C)CC(N)=O | 100% | 95.6% | 108 | 89.4% | 103% | 104% | 111% | 97.6% | 101 | 109% | 111% | 116% | 102% |  | 103% | 105% | 92.5% | 95.3% | 95% | 92%
3 | CONC1=Nc2cc(NC(N)=NCc3ccccc3)c(N(C)C3CCCCC3)cc2OC1 | 68.3% | 67.3% | 87 | 82.3% | 59.7% | 35.4% | 59.3% | 78.7% | 71.2 | -36.1% (active) | 72.6% | 23.6% | 78.6% | 25.5% | 41.2% | 68.1% | 83.3% | 75.9% | 89.5% | 78.1%
4 | CC/C(=C(/c1ccc(Cl)cc1)c1ccc(OCCN2CCOCC2)cc1)c1ccccc1 | 87.5% | 108% | 104 | 106% | 96.1% | 98.4% | 88.6% | 89.9% | 103 | 99.8% | 98.4% | 63.7% | 104% | 95.5% | 107% | 90.5% | 97.1% | 104% | 98.8% | 99.5%
5 | c1cc(NCCCCN2CCOCC2)c2ccc3c(ccc4c(NCCN5CCOCC5)ccnc43)c2n1 | 70.7% | 79.6% | 72.9 | 81.5% | 40.8% | 56.8% | 82.5% | 75.9% | 79.5 | 90.5% | 80.8% | 66.5% | 99.9% | 71% | 72.5% | 101% | 97.9% | 82.3% | 116% | 92.7%
6 | COc1cc(N=Nc2ccc(O)c3ncccc23)c2ncccc2c1 | 50.2% | 64.6% |  | 42.7% | 17.4% | 32.4% | 15.9% | 8.08% (active) | 24.3 | 52.4% | 31% | 10.9% | 35.5% | 37.3% | 52.5% | 18.3% | 67.8% | 10.1% | 74.4% | 25.9%
7 | OB(O)c1ccsc1-c1nc2ccc3[nH]ncc3c2c2c1CCCC2 | 51.6% | 72% | 49.9 | 52.2% | 38.9% | 65.3% | 32.2% | 46.7% | 48.6 | 41.2% | 47.3% | 55.9% | 77.9% | 70.3% | 19.2% | 58.9% | 69.6% | 45.2% | 85.5% | 41.4%
8 | COc1c(NC=O)c2c(c([N+](=O)[O-])c1OC)C(=O)OC2 | 113% and 97.9% | 110% and 103% | 98.1 | 99.2% and 104% | 115% and 99.9% | 103% and 92.8% | 98.7% and 112% | 95.8% and 101% | 106 | 108% and 114% | 130% and 119% | 125% and 102% |  | 104% and 89.8% | 113% and 105% | 112% and 105% | 109% and 96.4% | 120% and 87.3% | 97.4% and 111% | 104% and 100%
9 | O=C1C(Nc2ccc(Cl)cc2)=C(I)C(=O)c2ncccc21 | 9.7% (active) | 88.4% | 64.3 | 48.1% | 17.5% | -90.4% (active) | -58.7% (active) | 35.5% | 26.1 | -45.9% (active) | 13.6% | 8.51% (active) | -46.5% (active) | -46.4% (active) | 41.7% | 28.9% | 75.2% | 7.82% (active) | 40.2% | -3.93% (active)
10 | COc1ccc(-c2cc(-c3cccnc3)nc3sc4c(Cl)nnnc4c23)cc1OC | 91.3% | 84.4% | 95.3 | 98.4% | 102% | 106% | 47.4% | 93.6% | 109 | 42% | 94.2% | 15.8% | 107% | 77.9% | 104% | 96.7% | 101% | 101% | 78.4% | 88.6%
11 | NCCOCCOc1ccccc1 | 97.2% | 103% | 96.1 | 109% | 103% | 64.8% | 93.1% | 104% | 100 | 113% | 101% | 108% | 97.8% | 114% | 124% | 97.8% | 103% | 108% | 106% | 102%
12 | BrC1=C(Br)C(Br)(Br)C(Br)=C1Br | 93% | 91.7% | 107 | 101% | 102% | 105% | -15.2% (active) | 95.2% | 82.4 | 69.6% | 106% | 32.9% | 106% | 73.7% | 75.1% | 97.8% | 113% | 82.2% | 84.7% | 65.2%
13 | C=CCNC(=O)Cc1c(-c2ccc(OC)cc2)oc2c(OC)c3c(c(OC)c12)OCO3 | 96.2% | 101% | 97.9 | 105% | 102% | 114% | 92.7% | 95.2% | 104 | 117% | 104% | 102% | 106% | 91.1% | 90.8% | 96.2% | 106% | 103% | 105% | 101%
